Several values for one entry are separate records, joined by “and”; a condition that tells them apart may be missing. Equal entries are not always repeated. Compounds without any hit were thinned out: in the full panel of roughly 83,000, 20% have a hit.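 Testing used 96-well plates and a 48-hour single-concentration exposure. Example: -40 means 40% of the starting cells died.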 Unmarked numbers belong to inactive results. Activity calls are given as the source filed them. Rule for the calls: active = growth percent below 10; inactive = the rest.
Tests used:
Experiment in all cases: NCI-60 one-dose screen, 48 h (100 = growth as untreated, 0 = no growth, -100 = all killed)
Details in all cases: 10 µM unless noted
[1] = test system: SK-MEL-2 melanoma
[2] = test system: EKVX NSCLC
[3] = test system: SN12C renal
[4] = test system: UO-31 renal
[5] = test system: TK-10 renal
[6] = test system: ACHN renal
[7] = test system: CAKI-1 renal
[8] = test system: A498 renal
[9] = test system: CCRF-CEM leukemia
[10] = test system: MOLT-4 leukemia
[11] = test system: SR leukemia
[12] = test system: RPMI-8226 leukemia
[13] = test system: OVCAR-8 ovarian
[14] = test system: OVCAR-5 ovarian
[15] = test system: OVCAR-4 ovarian
[16] = test system: SK-OV-3 ovarian
[17] = test system: IGROV1 ovarian
[18] = test system: OVCAR-3 ovarian
[19] = test system: HS 578T breast
[20] = test system: NCI/ADR-RES ovarian

**Q.** Which growth [1] does the source give for `C=CCN1C=CC(=O)[C@H](O[Si](C)(C)C(C)(C)C)[C@@H]1/C=C/c1ccccc1` here?
**A.** Its growth is -57% [100 µM] (active).

**Q.** And the growth [2]?
**A.** Its growth is -48% [100 µM] (active).

**Q.** And the growth [3]?
**A.** The growth was -74% [100 µM] (active).

**Q.** What about the growth [4] of the same compound?
**A.** Its growth is -73.4% [100 µM] (active).

**Q.** What about the growth [5] of the same compound?
**A.** Its growth is -64.6% [100 µM] (active).

**Q.** And the growth [6]?
**A.** The growth was -73.1% [100 µM] (active).

**Q.** And the growth [7]?
**A.** The growth was -72.5% [100 µM] (active).

**Q.** What about the growth [8] of the same compound?
**A.** The growth was -88.8% [100 µM] (active).

**Q.** And the growth [9]?
**A.** Its growth is -33.8% [100 µM] (active).

**Q.** And the growth [10]?
**A.** The growth was -30.4% [100 µM] (active).

**Q.** What about the growth [11] of the same compound?
**A.** The growth was -25.6% [100 µM] (active).

**Q.** And the growth [12]?
**A.** Its growth is -16% [100 µM] (active).

**Q.** And the growth [13]?
**A.** The growth was -47.1% [100 µM] (active).

**Q.** And the growth [14]?
**A.** The growth was -82.8% [100 µM] (active).

**Q.** And the growth [15]?
**A.** The growth was -84% [100 µM] (active).

**Q.** And the growth [16]?
**A.** Its growth is -87.6% [100 µM] (active).

**Q.** What about the growth [17] of the same compound?
**A.** The growth was -56.3% [100 µM] (active).

**Q.** What about the growth [18] of the same compound?
**A.** Its growth is -73.5% [100 µM] (active).

**Q.** What about the growth [19] of the same compound?
**A.** Its growth is -24.1% [100 µM] (active).

**Q.** What about the growth [20] of the same compound?
**A.** Its growth is -74.7% [100 µM] (active).

**Q.** Which growth [1] does the source give for `CCOC(=O)c1ccc(Nc2ncnc3c2cnn3-c2cccc(F)c2)cc1` here?
**A.** The growth was 114%.

**Q.** What about the growth [2] of the same compound?
**A.** Its growth is 97.5%.

**Q.** What about the growth [3] of the same compound?
**A.** Its growth is 95%.

**Q.** What about the growth [4] of the same compound?
**A.** Its growth is 72.1%.

**Q.** What about the growth [5] of the same compound?
**A.** The growth was 115%.

**Q.** What about the growth [6] of the same compound?
**A.** Its growth is 96.5%.

**Q.** And the growth [7]?
**A.** The growth was 84.8%.

**Q.** What about the growth [8] of the same compound?
**A.** Its growth is 99%.

**Q.** What about the growth [9] of the same compound?
**A.** The growth was 95.6%.

**Q.** What about the growth [10] of the same compound?
**A.** Its growth is 99.2%.

**Q.** What about the growth [11] of the same compound?
**A.** Its growth is 94.7%.

**Q.** What about the growth [12] of the same compound?
**A.** Its growth is 99.5%.

**Q.** What about the growth [13] of the same compound?
**A.** Its growth is 98.3%.

**Q.** And the growth [14]?
**A.** Its growth is 97.1%.

**Q.** And the growth [15]?
**A.** The growth was 99.7%.

**Q.** What about the growth [16] of the same compound?
**A.** Its growth is 120%.

**Q.** And the growth [17]?
**A.** Its growth is 98.7%.

**Q.** And the growth [18]?
**A.** The growth was 112%.

**Q.** What about the growth [19] of the same compound?
**A.** The growth was 95.9%.

**Q.** And the growth [20]?
**A.** The growth was 103%.

**Q.** What does the source list for `COC(=O)/C=C1/SC(N2N=C(c3cccs3)CC2c2ccc(F)cc2)=NC1=O` (stereo not given)?
**A.** growth [1]: 80.9%; growth [2]: 94%; growth [3]: 56%; growth [4]: 52.6%; growth [5]: 78.5%; growth [6]: 74.4%; growth [7]: 77%; growth [8]: 80.5%; growth [9]: 8.74% (active); growth [10]: -3.67% (active); growth [11]: 7.77% (active); growth [12]: -24.2% (active); growth [13]: 44.1%; growth [14]: 79.1%; growth [15]: 84.8%; growth [16]: 89.2%; growth [17]: 32.3%; growth [18]: 11.5%; growth [19]: 84.6%; growth [20]: 51.9%

**Q.** What does the source list for `CN1CCN(Cc2ccc(NC(=O)c3cccc(C#Cc4c(N)ncc5ccc(F)cc45)c3)cc2C(F)(F)F)CC1`?
**A.** growth [1]: -49.9% (active); growth [2]: -19.6% (active); growth [3]: 5.02% (active); growth [4]: -69.5% (active); growth [5]: -70.9% (active); growth [6]: -93.5% (active); growth [7]: -98.5% (active); growth [8]: -78.9% (active); growth [9]: -23.1% (active); growth [10]: -61.4% (active); growth [11]: -24.6% (active); growth [12]: -33.6% (active); growth [13]: -51.5% (active); growth [14]: -57.7% (active); growth [15]: -47.6% (active); growth [16]: 6.69% (active); growth [17]: -42.4% (active); growth [18]: -57.4% (active); growth [19]: -37.9% (active); growth [20]: -44.7% (active)

**Q.** What does the source list for `CN(C)CC1(C)Cc2ccsc2C1O` (stereo not given)?
**A.** growth [1]: 108% and 110%; growth [2]: 103% and 92.3%; growth [3]: 110% and 111%; growth [4]: 94.2% and 87.3%; growth [5]: 105% and 94.1%; growth [6]: 99.6% and 106%; growth [7]: 106% and 103%; growth [8]: 97.9% and 95.5%; growth [9]: 94.8%; growth [10]: 99.9% and 86.4%; growth [11]: 102% and 83.2%; growth [12]: 106% and 98.8%; growth [13]: 110% and 105%; growth [14]: 101% and 105%; growth [15]: 113% and 100%; growth [16]: 109% and 104%; growth [17]: 123% and 110%; growth [18]: 127% and 105%; growth [19]: 129%; growth [20]: 106% and 103%

**Q.** Which growth [1] does the source give for `O=C(Oc1ccc(CO[N+](=O)[O-])cc1)c1ccccc1` here?
**A.** Its growth is -72.3% (active).

**Q.** What about the growth [2] of the same compound?
**A.** Its growth is -99.9% (active).

**Q.** And the growth [3]?
**A.** Its growth is -87.6% (active).

**Q.** And the growth [4]?
**A.** The growth was -90.4% (active).

**Q.** What about the growth [5] of the same compound?
**A.** Its growth is -96.9% (active).

**Q.** And the growth [6]?
**A.** Its growth is -84.7% (active).

**Q.** What about the growth [7] of the same compound?
**A.** Its growth is -97% (active).

**Q.** What about the growth [8] of the same compound?
**A.** Its growth is -71.5% (active).

**Q.** What about the growth [9] of the same compound?
**A.** Its growth is -47.4% (active).

**Q.** And the growth [10]?
**A.** Its growth is -50.1% (active).

**Q.** What about the growth [11] of the same compound?
**A.** The growth was -45.7% (active).

**Q.** And the growth [12]?
**A.** Its growth is -53.1% (active).

**Q.** And the growth [13]?
**A.** The growth was -83.7% (active).

**Q.** And the growth [14]?
**A.** Its growth is -81.2% (active).

**Q.** And the growth [15]?
**A.** Its growth is -77.1% (active).

**Q.** What about the growth [16] of the same compound?
**A.** Its growth is -90.4% (active).

**Q.** And the growth [17]?
**A.** Its growth is -80.2% (active).

**Q.** What about the growth [18] of the same compound?
**A.** Its growth is -97% (active).

**Q.** And the growth [19]?
**A.** The growth was -25.1% (active).

**Q.** What about the growth [20] of the same compound?
**A.** The growth was -82% (active).

**Q.** Which growth [1] does the source give for `C=C(CNCCO)[C@@H]1CC[C@]2(CO)CC[C@]3(C)[C@H](CC[C@@H]4[C@@]5(C)CCC(NCCc6ccc(O)cc6)C(C)(C)[C@@H]5CC[C@]43C)[C@@H]12` (stereo not given in full) here?
**A.** The growth was -84.1% (active).

**Q.** What about the growth [2] of the same compound?
**A.** The growth was -75.3% (active).

**Q.** What about the growth [3] of the same compound?
**A.** The growth was -73.7% (active).

**Q.** What about the growth [4] of the same compound?
**A.** The growth was -95.4% (active).

**Q.** What about the growth [5] of the same compound?
**A.** The growth was -89.4% (active).

**Q.** And the growth [6]?
**A.** Its growth is -96.6% (active).

**Q.** And the growth [7]?
**A.** Its growth is -85.8% (active).

**Q.** And the growth [8]?
**A.** The growth was -87.5% (active).

**Q.** And the growth [9]?
**A.** Its growth is -28.5% (active).

**Q.** And the growth [10]?
**A.** The growth was -30.3% (active).

**Q.** What about the growth [11] of the same compound?
**A.** Its growth is -50.6% (active).

**Q.** What about the growth [12] of the same compound?
**A.** Its growth is -51.3% (active).

**Q.** What about the growth [13] of the same compound?
**A.** Its growth is -76.8% (active).

**Q.** What about the growth [14] of the same compound?
**A.** Its growth is 0.392% (active).

**Q.** What about the growth [15] of the same compound?
**A.** The growth was -27.1% (active).

**Q.** What about the growth [16] of the same compound?
**A.** Its growth is -73.2% (active).

**Q.** And the growth [17]?
**A.** Its growth is -61.5% (active).

**Q.** And the growth [18]?
**A.** Its growth is -64.3% (active).

**Q.** What about the growth [19] of the same compound?
**A.** Its growth is -55.9% (active).

**Q.** And the growth [20]?
**A.** Its growth is 33.4%.

Source: PubChem BioAssay (NCI)
